# Experimental data reported in PubChem BioAssay.
# System: Lefty1
# Assay: Lefty1 protein binding to printed compounds – biochemical, small-molecule microarray, 635/667 nm fluorescence, primary screen (AID 1139)
# Conditions: fluorescence 635/667, higher = more signal
row,SMILES,composite z-score
1,CCCCCCc1nc(-c2ccc(OC)nc2)cc2c1[Si](C(C)C)(C(C)C)O[C@H]2c1ccccc1,1.44
2,O=C(CS)NCCCCCCNC(=O)[C@@H]1C[C@@H]2C(=O)N[C@@H](Cc3ccccc3)C(=O)N2[C@@H]1c1cccc(OCCO)c1,0.823
3,COC(=O)[C@@]1(Cc2ccc(OC)cc2)[C@H]2c3cc(C(=O)N(C)C)n(Cc4ccc(S(C)(=O)=O)cc4)c3C[C@H]2CN1C(=O)c1ccccc1,0.0038
4,O=C1C[C@@](C(=O)NC2CC2)(c2ccc([N+](=O)[O-])cc2)[C@@H](c2ccc(CO)cc2I)N1C1CCCCC1,1.14
5,CN1C=C(C(=O)OCCS(C)(=O)=O)C(C(=O)OCCS(C)(=O)=O)=CC(c2ccc(CO)cc2)=CC1C1CC1 (stereo not drawn),0.53
6,O=C1NC(=O)C2C1C=CC(C(O)c1cc(C(F)(F)F)cc(C(F)(F)F)c1)N2Nc1ccccn1 (stereo not drawn),0.187
7,CN(C)CCCCCCNC(=O)[C@@H]1C[C@@H]2C(=O)N[C@@H](Cc3ccccc3)C(=O)N2[C@@H]1c1ccc(O)cc1,1.67
8,Cc1nc2cc(Br)ccc2c(=O)o1,0.328
9,O=C(NC1CC1)[C@@H]1c2ccccc2C(=O)N(Cc2ccccc2Cl)[C@H]1c1ccc(CO)cc1,0.233
10,O[C@@H](Cc1ccccc1)[C@H]1C2C=CCCC=C2CN1Cc1cccc(Cl)c1 (stereo partly drawn),1.41
11,COCCOC(=O)N1C(=O)[C@@]2(c3cc(C#CCNC(N)=O)ccc31)[C@H](C(=O)N1CCN(c3ncccn3)CC1)[C@H]1C(=O)O[C@H](c3ccccc3)[C@H](c3ccccc3)N1[C@@H]2c1ccc(OCCO)cc1,0.465
12,COCCOC(=O)N1C(=O)[C@@]2(c3cc(C#CCNC(N)=O)ccc31)[C@H](C(=O)Nc1nc3ccccc3s1)[C@H]1C(=O)O[C@H](c3ccccc3)[C@H](c3ccccc3)N1[C@@H]2c1ccc(OCCO)cc1,0.9
13,CC(C)C(O)C1C=CC2C(=O)N(c3ccccc3)C(=O)C2N1Nc1ccc([N+](=O)[O-])cc1 (stereo not drawn),-0.0809
14,CCOC(=O)C[C@H]1[C@H](OC(=O)c2ccccc2-c2ccccc2)[C@@H](NC(=O)CC(C)C)c2cc(OCCCO)ccc2N1C(=O)Cc1ccc(OC)cc1,0.108
15,C=C(CCCC)/C(=C/C[C@H](OC(C)=O)c1ccccc1OCCO)c1cc(C(=O)OC)ccc1OC,0.0742
16,C=CCC(OC(C)=O)[C@@H]1[C@@H](N(Cc2ccc(-c3ccccc3)cc2)C(=O)Cc2ccc(OC)cc2)c2cc(OCCCO)ccc2N1C(=O)Cc1ccc2ccccc2c1 (stereo partly drawn),0.168
17,COc1ccc(CCNC(=O)[C@@]2(Sc3ccc(C)cc3)CC(=O)N(C3Cc4ccccc4C3)[C@@H]2c2ccc(CO)cc2I)cc1,-1.04
18,COC(=O)[C@@]1(Cc2ccccc2)N=C(c2ccc(OCCCO)cc2)O[C@H]1c1ccccc1,-0.63
19,COCCOC(=O)N1C(=O)[C@@]2(c3cc(C#CCC(C(=O)OC)C(=O)OC)ccc31)[C@H](c1ccccc1OCCO)N1[C@H](c3ccccc3)[C@H](c3ccccc3)OC(=O)[C@H]1[C@@H]2C(=O)N1CCN(c2ncccn2)CC1,1.17
20,C=C(CCCC)/C(=C/C[C@@H](OC(=O)c1ccncc1)c1ccc(OCCO)cc1)c1cc(C(=O)OC)ccc1OC,0.865
21,CCCCN1CC=CC23O[C@@H]4C=CCCOC(=O)C4[C@H]2C(=O)N(CCCCCCO)[C@@H]3C1=O (stereo partly drawn),1.28
22,CN(C)CCCC[C@@H]1NC(=O)[C@H]2C[C@@H](C(=O)NCCCCCCN)[C@@H](c3ccc(O)cc3)N2C1=O,1.67
23,COc1ccc(-c2cc3c(c(-c4ccc(Oc5ccccc5)cc4)n2)[Si](C(C)C)(C(C)C)OC3)cn1,0.278
